Data taken from PubChem BioAssay (NCATS).
Values joined by “and” are separate entries in the source; they are usually repeats but may differ in a detail not shown here. Equal values may be shown once. Results filed as inconclusive are left out. Active and inactive are the calls of the source. Calls come from the whole dose curve.

Assay: Cell Viability - HepG2 (AID 433);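 note: cells exposed to compound for 40 hours; potency for ATP loss meaning cytotoxicity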
Conditions: qHTS
In short: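 Read-out is luciferase-based quantitation of cellular ATP as a measure of viable HepG2 cells after 40 h treatment at 37 °C. Signal decrease is scaled between DMSO-only and 100 uM tamoxifen controls, with AC50 fitted by the Hill equation.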
Potency is the fitted concentration of half-maximal effect.

| Compound | Potency |
| --- | --- |
| O=Cc1ccco1 | > 92 µM (inactive) |
| O=C(O)C(Cl)(Cl)Cl | > 92 µM (inactive) |
| CCCCCl | > 92 µM (inactive) |
| [O]=[Cr](=[O])([OH])[O][Cr](=[O])(=[O])[OH] | 12.2 µM (active) and 14.7 µM (active) and 7.52 µM (active) |
| S=C=S | > 92 µM (inactive) |
| CCOC(=O)c1ccccc1C(=O)OCC | > 92 µM (inactive) |
| O=C1CCO1 | > 92 µM (inactive) |
| O=[N+]([O-])c1ccccc1 | > 92 µM (inactive) |
| CC(C)CCON=O | > 92 µM (inactive) |
| Clc1ccccc1Cl | > 92 µM (inactive) |
| C[C@H]1CC[C@@H]2[C@@H](C)[C@H]3[C@H](C[C@H]4[C@@H]5CC=C6CC(O[C@@H]7O[C@H](CO)[C@H](O)[C@H](O[C@@H]8O[C@H](CO)[C@@H](O)[C@H](O)[C@H]8O)[C@H]7O[C@H]7O[C@@H](C)[C@H](O)[C@@H](O)[C@H]7O)CC[C@]6(C)[C@H]5CC[C@]34C)N2C1 (some centres undefined) | 23.7 µM (active) |
| Oc1cc(Cl)c(Cl)cc1Cl | > 92 µM (inactive) |
| COc1ccc2c(c1OC)C(=O)OC2C1c2cc3c(cc2CCN1C)OCO3 (centres undefined) | > 92 µM (inactive) |
| O=CC=O | > 92 µM (inactive) |
| ClC(Cl)(Cl)Cl | > 92 µM (inactive) |
| C[C@]12CCC(=O)C[C@@H]1CC[C@@H]1[C@@H]2CC[C@]2(C)[C@@H](O)CC[C@@H]12 | > 92 µM (inactive) |
| C=CCN=C=S | > 92 µM (inactive) |
| [O]=[Cd] | > 92 µM (inactive) |
| O=[N+]([O-])c1ccc(F)c([N+](=O)[O-])c1 | 46.1 µM (active) |
